Sa growth 42C: S. aureus growth inhibition at 42 and 30 °C, primary screen, LtaS inhibitor project, RN4220, two temperatures; OD600, 20 h, 42 °C; stronger effect = lower value; relative growth, % (test concentration not listed); 0.53% of 170,000 active;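 active means relative growth at most 50% at the other temperature and 20+ points below 30 °C, or under 10% at both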
S aureus helic: inhibitors of S. aureus replicative helicase, primary screen, biochemical, fluorescence unwinding readout | AID 485395, 2010 | purified S. aureus helicase, fluorescence unwinding assay | replicative DNA helicase (DnaC/DnaB), Staphylococcus aureus | 0.05% of 120,000 active | inhibition, % (test concentration not listed); in the data active means inhibition above about 25%, passing the limit was not always enough;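 further: 0% = mean of negative control wells and 100% = mean of positive control wells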
The depositor's hits bear a star; . = not tested or not shown. Most compounds without a hit are left out; they make up all but 0.52% or so of the library.

SMILES | Sa growth 42C | S aureus helic
S=C(S)N1CCCC1 | 1.7* | -5
NC(=O)COC(=O)c1oc2ccccc2c1COc1ccccc1 | 110 | 3
O=C(NCc1ccc(F)cc1)[C@H](CSCc1ccccc1)N1Cc2ccccc2C1=O | 116 | 16
CC(C)CCC(=O)O | 96 | 18
c1ccc(-c2nnc(COc3ccc4ccccc4c3)o2)cc1 | 103 | 5
O=C(Nc1ccc(OC(F)(F)F)cc1)Oc1ccccc1N1CCOCC1 | 3.7* | .
C/C(=C\C(=O)NN)NNc1ncnc2ccccc12 | 60 | 6
Cc1ccc(-n2nc(C(=O)O)c(/C=C/c3ccc(Cl)cc3Cl)c(C#N)c2=O)cc1C | 101 | 14
N[C@@H](C(=O)N[C@@H]1C(=O)N2C(C(=O)O)=C(CSc3cn[nH]n3)CS[C@H]12)c1ccc(O)cc1 (tested in a mixture with another compound) | 27* | .
CCCCCNC(=O)CCCCCn1c(=O)[nH]c2ccsc2c1=O | 95 | .
O=C(c1ccccc1)N1CCC(c2nc3c(nnn3Cc3ccccc3)c(=O)[nH]2)CC1 | 2.9* | -1
CCCCCCCCCCCCC[N+](C)(C)Cc1ccccc1 | -0.8* | .
COc1cccc(NC(=O)Cn2ccc3c(OC)cccc3c2=O)c1 | 98 | -2
CS(=O)(=O)CCC(C(=O)n1nnc2ccccc21)N1C(=O)c2ccccc2C1=O (centres undefined) | 114 | 16
CC1CCC(C(=O)NC(Cc2ccccc2)C(=O)NCc2ccccn2)CC1 (centres undefined) | 99 | -13
COC(=O)c1cccc(C(=O)OC)c1 | 78 | -15
O=C1/C(=C/c2cccnc2)CCCC/C1=C\c1cccnc1 | . | -16
CC1=NN(c2nc3ccccc3s2)C(=O)C1 | 92 | .
O=c1[nH]c(=O)c2nc3cc(C(F)(F)F)ccc3nc2[nH]1 | 2.5* | -98
CCCSC(=S)c1c(C)[nH]n(-c2ccccc2)c1=O | 0.2* | -7
CCOC(=O)c1sc(-c2ccc(F)cc2)cc1N | 48* | -6
O=S(=O)(/N=C(\N/N=C/c1ccccc1O)N1CCCC1)c1ccccc1 | 102 | -8
NC[C@H]1O[C@H](O[C@H]2[C@H](O)[C@@H](O[C@H]3O[C@H](CO)[C@@H](O)[C@H](N)[C@H]3O)[C@H](N)C[C@@H]2N)[C@H](N)[C@@H](O)[C@@H]1O | -0.2* | .
CC(C)COc1ccc(/C(=N\O)c2ccccc2)cc1 | 66 | .
Oc1c(CN2CCc3ccccc3C2)cc(Cl)c2cccnc12 | . | -12
SMILES | Sa growth 42C | S aureus helic
Cc1c2cnn(-c3ccccc3)c(=O)c2c(C)n1CC(=O)N1CCCCC1 | 114 | -27
CN1/C(=C\C(=O)CN2C(=O)NC3(CCCCC3)C2=O)C(C)(C)c2ccccc21 | 89 | -2
COCCNC(=O)c1c[nH]n2c(=O)c(Cc3ccc(Cl)cc3)c(C)nc12 | 79 | 14
Oc1c(C(c2ccncc2)N2CCCC2)ccc2cccnc12 (centres undefined) | 66 | -2
Oc1ccc2ccccc2c1CN1CCc2ccccc2C1 | 98 | 4
Cc1cccc(CS(=O)(=O)c2ncc(Cl)c(C(=O)Nc3nnc(C(C)C)s3)n2)c1 | 5.0* | .
CC(C)(C)C(=O)COC(=O)c1ccc(NS(=O)(=O)c2cccs2)cc1O | 98 | -8
C[n+]1ccc(/C=C/c2ccccc2F)c2ccccc21 | 7 | 25
O=C1C=CC(=O)N1c1cccc2ccccc12 | 91 | 10
O=C(O)/C=C/C(=O)c1ccccc1 | 124 | 5
CCOc1cc(/C=C/C(=O)C2C(=O)C=C(C)OC2=O)cc(Br)c1O (centres undefined) | 46 | -102
Cn1c(=NC(=O)c2cc(-c3ccccc3)nc3ccccc23)sc2cc(S(C)(=O)=O)ccc21 | 102 | -4
Cc1ccc2[nH]c(C)cc(=S)c2c1 | 5.8* | 1
Cc1ccc(CS(=O)(=O)c2ncc(Cl)c(C(=O)Nc3nnc(C(C)C)s3)n2)cc1 | 5.6* | .
Cc1ccc(O)c(C(=O)CC(=O)c2cccs2)c1 | 6.4* | -8
Nn1c(Cc2ccccc2F)nnc1SCc1cc(=O)oc2cc(O)c(O)cc12 | 139 | 55*
O=C(/C=C/c1ccccc1)N1CCc2ccccc21 | 101 | -6
Cc1cc(OCC(=O)NCc2ccco2)c(C)cc1Br | 93 | 7
O=C(NCc1cccnc1)c1cn(C2CC2)c2cc(N3CCN(C(=O)c4cccc(Cl)c4)CC3)c(F)cc2c1=O | 4.6* | 5
Cc1nc(C)c(C(=O)Nc2nnc(C3CCCO3)s2)s1 (centres undefined) | 81 | 14
N#Cc1ccccc1OCC(=O)N1CCC(Cc2ccccc2)CC1 | 107 | -3

Compound activity as filed in PubChem.
